Screens: PubChem, National Center for Advancing Translational Sciences (NCATS)
This is a sample that favours compounds with a hit; in the whole collection about 11% have one here.
NS1 function inh – qHTS Assay for Inhibitors of Influenza NS1 Protein Function; Potency, µM (top dose mostly 46.1 µM), without a hit: at the top dose activity, positive = more growth; 270,000 compounds, 0.4% hits; AID 2326, 2010; calls by dose curve; also: actives are rising curves; nearly all actives have a fitted effect of over 50% in size
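Growth recovery, yeast-based: influenza A NS1 expressed in S. cerevisiae causes slow growth, and suppressors are detected by OD600. The parent strain without NS1 is used as positive control.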
VACV mCherry inh – qHTS for Stage-Specific Inhibitors of Vaccinia Orthopoxvirus: mCherry Reporter Primary qHTS; Vaccinia virus mCherry reporter infection, fluorescence; 310,000 compounds, 0.63% hits; AID 720579, 2013; Potency, µM (highest dose often 36.5 µM), without a hit: at the top dose activity change, negative = inhibition, usual class: inhibitors; calls by dose curve; tested in A549 cells; also: % is scaled to controls: 0 for no effect and ±100 for the full control effect; nearly all actives have a fitted effect of over 35% in size
Pf growth 96h – Primary qHTS for delayed death inhibitors of the malarial parasite plastid, 96 hour incubation. P. falciparum luciferase reporter growth, 96 h. AID 504834, 2011. Potency, µM (doses to about 28.7 µM), for inactives: top-dose activity change, negative = inhibition, actives largely listed as inhibitors. 320,000 compounds, 6.9% hits; also: % is scaled to controls: 0 for no effect and ±100 for the full control effect
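96 h incubation, 37 C, 5% CO2, of luciferase-reporter P. falciparum-infected RBCs (2% hematocrit, 0.05% parasitemia final) with test compounds; endpoint luminescence.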
Pf growth 48h – Primary qHTS for delayed death inhibitors of the malarial parasite plastid, 48 hour incubation; AID 504832, 2011; Potency, µM (top dose mostly 28.7 µM), without a hit: at the highest dose activity change, negative = inhibition, most hits filed as inhibitors; P. falciparum luciferase growth in erythrocytes, 48 h; 310,000 compounds, 5.9% hits; also: % is scaled to controls: 0 for no effect and ±100 for the full control effect
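In quantitative HTS format, infected erythrocytes bearing luciferase-reporter parasites were treated for a single generation at 37 C. Luminescence after adding detection reagent served as the growth measure.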
HCV inhibitor – qHTS Assay for Inhibitors of Hepatitis C Virus (HCV); Huh7.5.1 HCVcc-Cre infection, luciferase reporter, 44 h; Potency, µM (highest dose often 41.8 µM), inactives show at the highest dose activity change, negative = inhibition, usual class: inhibitors; 340,000 compounds, 3.4% hits; also: % is scaled to controls: 0 for no effect and ±100 for the full control effect
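Antiviral activity was scored by luciferase reporter output from cells infected with HCVcc-Cre (~0.5 moi) in presence of compound, 44 h infection period, cells seeded 1,000/well 4 h prior.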
VACV Venus inh – qHTS for Stage-Specific Inhibitors of Vaccinia Orthopoxvirus: Venus Reporter Primary qHTS; Potency, µM (top dose mostly 36.5 µM), for inactives: at the top dose activity change, negative = inhibition, usual class: inhibitors; Vaccinia virus Venus reporter expression, fluorescence; 330,000 compounds, 0.46% hits; calls by dose curve; tested in A549 cells; also: % is scaled to controls: 0 for no effect and ±100 for the full control effect; nearly all actives have a fitted effect of over 30% in size
Starred values were filed as active, the others as inactive; i = inactive; ? = inconclusive; / = no result shown; [ ] = dose if it differs, or a comment. Unless noted, calls follow the shape of the dose curve; as a rule, active = well fitted inhibition curve with a large enough effect; inconclusive = small, poorly fitted or top-dose-only effect, or another doubt; inactive = no such curve, though single readings can be large or run the other way. Potency is read from the fitted curve at half-maximal effect.

SMILES	NS1 function inh	VACV mCherry inh	Pf growth 96h	Pf growth 48h	HCV inhibitor	VACV Venus inh
CCOC(=O)C1(CCOc2ccccc2)CCN(Cc2cccc(F)c2)CC1	-19%	/	?	0%	?	/
COc1ccccc1-c1nc(SCc2ccccn2)n[nH]1	-14%	/	46%	50%	7%	-6%
COc1ccc2c(C)cc(=S)[nH]c2c1	1%	-22%	?	-19%	0%	-16%
COc1c(F)c(F)cc2c(=O)c(C(=O)O)cn(C3CC3)c12	-44%	-6%	31%	5%[0.00184 µM]	16%	-11%
CN(CC(=O)Nc1ccccc1C(F)(F)F)C(=O)c1ccc(-c2ccc(Cl)cc2)o1	/	-14%	2.6µM*	2.9µM*	?	-28%
CC1CCc2nc(NC(=O)CSc3nc4ccccc4o3)sc2C1 (stereo not given)	1%	-7%	/	290%	11µM*	?
COc1ccccc1CNC(=O)c1ccc(OCc2c(C)noc2C)c(OC)c1	-6%	-2%	78%	34%	?	4%
O=c1ccc(-c2ccccc2)nn1Cc1ccccc1F	-14%	-19%	13µM*	-34%	?	-24%
CC(=O)C1=C(c2ccccc2)NC(=O)NC1c1ccccc1 (stereo not given)	21%	/	?	17%	14%	/
Cc1oc(-c2cccc(Cl)c2)nc1CN1CCC(C(=O)NCc2cccnc2)CC1	0%	/	29%	2.6µM*	?	/
CC1CCN(C(=O)Cn2nnc(-c3ccc([N+](=O)[O-])cc3)n2)CC1	2%	/	15µM*	47%	-5%	/
O=C(Nc1nc(-c2ccccc2)cs1)C1CCCO1 (stereo not given)	-13%	i	?	100%	-21%	-10%
Cc1c(Cc2ccccc2)c(=O)oc2c(C)c(OCC(=O)Nc3ccc(C#N)cc3)ccc12	5%	-14%	2.1µM*	?	-3%	-1%
CC(C)CC(COCc1ccc(Cl)cc1)N1CCN(C(=O)c2ccc(Cl)cc2Cl)CCC1=O (stereo not given)	/	-8%	?	10µM*	?	?
COc1ccc(-c2c(-c3ccc(OCC(=O)NN)cc3O)n[nH]c2C)cc1OC	?	-18%	?	?	-8%	-21%
COC(=O)[C@@]1(Cc2ccccc2)[C@H]2C(=O)N(Cc3ccccc3)C(=O)[C@H]2[C@H]2CN(C)C(=NCc3ccccc3)N21	/	-14%	/	/	?	0%
COc1ccc(C(=O)NC(=S)NCc2ccco2)cc1OC	28%	/	7.4µM*	0%	-10%	-12%
CCOC(=O)C1=C(c2ccccc2)c2ccccc2N(S(=O)(=O)C(F)(F)F)C1C(=O)OCC (stereo not given)	/	-28%	/	/	2.8µM*	0%
COc1ccc(C(=O)Nc2nnc(C3=COCCO3)o2)cc1	-16%	i	?	?	9%	-1%
Cn1c(NCCCN2CCOCC2)nc2c1c(=O)n(Cc1ccc(Cl)cc1Cl)c(=O)n2C	5%	/	3%	?	11µM*	/
O=C(NNC(=O)C12CC3CC(CC(C3)C1)C2)c1csc(N2CCOCC2)n1	/	i	13µM*	?	21%	-26%
Cn1c(N)c(C(=O)COC(=O)CC(NC(=O)c2ccccc2Cl)c2ccccc2)c(=O)n(C)c1=O (stereo not given)	/	-11%	?	1.3µM*	?	-7%
COc1ccc(CN(C(=O)c2ccco2)c2ccc(C)c(C)c2)cc1	-37%	-20%	-4%	?	-14%	-17%
CN1CCCC(CC2c3ccccc3Sc3ccccc32)C1 (stereo not given)	/	-18%	?	9.3µM*	2.8µM*	-29%
